High-throughput results from PubChem.
Rows were chosen to be rich in hits. Some 1.4% of all compounds tested hit in one or more screens of this group.
Wee1 degr inh – Wee1 degradation inhibitors, primary screen, cell-based, HeLa, Wee1K328M-luciferase, luminescence; HeLa Luc-Wee1K328M stability; 100% = proteasome inhibitor MG132 effect; 1.2% of 220,000 active; reporter increase, % at 5 µM;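 active = activation above the mean of all tested compounds plus 3 SD, set per screening run, cut at about 8.8% in these data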;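 also: cells exposed to compound for 20 h before luminescence read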
Bim-Bcl-B – inhibitors of Bim-Bcl-B binding, primary screen, biochemical, multiplexed, human Bcl-2 family; Bcl-2-like protein 10 (Homo sapiens), Q9HD36; bead-based flow cytometry, Bim peptide-Bcl-B binding; 0.073% of 190,000 active; inhibition, % at 10 µM
Target sequence (Q9HD36 whole entry, looked up): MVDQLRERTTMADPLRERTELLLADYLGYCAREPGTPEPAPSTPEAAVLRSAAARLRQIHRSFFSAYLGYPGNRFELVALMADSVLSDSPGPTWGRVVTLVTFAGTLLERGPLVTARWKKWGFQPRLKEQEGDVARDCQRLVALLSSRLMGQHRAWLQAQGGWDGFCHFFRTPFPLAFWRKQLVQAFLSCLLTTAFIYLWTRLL
Bcl-XL Bim block – inhibitors of Bim-Bcl-XL binding, primary screen, biochemical, multiplexed, bead flow cytometry, human Bcl-XL. Bim peptide-Bcl-XL binding, fluorescence. inhibition, % at 10 µM. Bcl-2-like protein 1 (Homo sapiens), Q07817. 0.04% of 190,000 active
Target sequence (Q07817 whole entry, looked up): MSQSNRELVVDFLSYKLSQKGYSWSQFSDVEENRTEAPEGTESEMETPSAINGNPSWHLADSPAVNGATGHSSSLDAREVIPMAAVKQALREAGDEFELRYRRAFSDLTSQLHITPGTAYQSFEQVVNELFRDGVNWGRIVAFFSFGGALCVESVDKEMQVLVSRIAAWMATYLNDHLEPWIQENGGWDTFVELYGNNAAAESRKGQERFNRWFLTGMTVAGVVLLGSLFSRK
Bim-Bfl-1 – inhibitors of Bim binding to Bfl-1, primary screen, biochemical, multiplexed, bead-based flow cytometry; Bcl-2-related protein A1 (Homo sapiens), Q16548; Bim-Bfl-1 binding inhibition; inhibition, % at 10 µM; 0.12% of 190,000 active
Target sequence (Q16548 whole entry, looked up): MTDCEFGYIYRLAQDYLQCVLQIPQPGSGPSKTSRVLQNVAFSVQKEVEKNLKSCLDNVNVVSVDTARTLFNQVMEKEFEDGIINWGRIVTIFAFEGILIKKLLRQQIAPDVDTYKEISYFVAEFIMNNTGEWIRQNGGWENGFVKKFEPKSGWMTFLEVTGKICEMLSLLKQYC
Bim-Bcl-W – inhibitors of Bim binding to Bcl-W, primary screen, biochemical, multiplexed, bead-based flow cytometry; 0.02% of 190,000 active; Bcl-2-like protein 2 (Homo sapiens), Q92843; Bim peptide-Bcl-W binding; inhibition, % at 10 µM;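 also: higher means less fluorescent Bim peptide bound to Bcl-W beads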
Bcl-2 Bim block – inhibitors of Bim-Bcl-2 binding, primary screen, biochemical, multiplexed, human Bcl-2 family; Bead-based flow cytometry, Bim peptide-Bcl-2 binding; AID 950, 2007; inhibition, % at 10 µM; Apoptosis regulator Bcl-2 (Homo sapiens), P10415; 0.06% of 190,000 active; in the data active = inhibition above about 40%
Wee1 degr conf – Wee1 degradation inhibitors, confirmation, cell-based, HeLa, Wee1K328M-luciferase, luminescence, triplicate. shares compounds with Wee1 degr inh. AID 1410, 2008. HeLa Luc-Wee1K328M degradation; vehicle 0%, proteasome-blocked wells 100%. 4% of 1,100 active. activation, % at 5 µM; in the data active = activation above about 8.9%
Each line names hits and unclear results; the compound was inactive in the other large screens (follow-up assays come after a bar, where shown). Rule as the data show it, unless noted: active = inhibition above about 40%.

CSCCC(NS(=O)(=O)c1ccc2ccccc2c1)C(=O)OCC(=O)c1ccc(C(C)C)cc1 (stereo not drawn)	Wee1 degr inh 11 | Wee1 degr conf inactive
O=C(Cc1cccs1)NCCSc1c(-c2ccc(Cl)cc2)[nH]c2ccccc12	Wee1 degr inh 13 | Wee1 degr conf inactive
COc1ccc(OC)c(S(=O)(=O)N2CCC(C(=O)Nc3cccc(C)c3)CC2)c1	Wee1 degr inh 11 | Wee1 degr conf inactive
Nc1nc2ccc(C(=O)Nc3ccccc3)cc2s1	Wee1 degr inh 15 | Wee1 degr conf inactive
CC(/C=C/c1ccccc1)=N/NC(=O)Cn1nnc(N)n1	none (no result: Bim-Bcl-B, Bcl-XL Bim block, Bim-Bfl-1, Bim-Bcl-W, Bcl-2 Bim block)
CCOc1ccccc1NC(=S)NCc1cccn1C	none
CC(C)CNC(=O)CN(C1CCCCC1)S(=O)(=O)c1ccccc1	Wee1 degr inh 11 | Wee1 degr conf inactive
CCC(C)NCCOc1ccc(C)cc1[N+](=O)[O-] (stereo not drawn)	Wee1 degr inh 25 | Wee1 degr conf inactive
CN(C(=O)c1ccccc1)c1nc2ccccc2s1	Wee1 degr inh 13 | Wee1 degr conf inactive
CC(=O)Nc1ccc(N2CC(C)(C)C2=O)cc1	none
COc1cc(C)ccc1OCCCCOc1ccccc1C(C)=O	Wee1 degr inh 16 | Wee1 degr conf inactive
COc1ccc(-c2cc(=O)oc3cc(OCC(C)=O)ccc23)cc1	Wee1 degr inh 17 | Wee1 degr conf inactive
CCCCCCN1C=CC(=C/C=C(\C#N)C(=O)OCC)C=C1	none
CCN1C(=O)/C(=c2/s/c(=C3\SC(C)=C(C)N3CC)c(=O)n2CC)N(c2ccccc2)C1=S	none (no result: Bim-Bcl-B, Bcl-XL Bim block, Bim-Bfl-1, Bim-Bcl-W, Bcl-2 Bim block)
CCCCOC(=O)CCc1c(C)n[nH]c1C	Wee1 degr inh 12 (no result: Bim-Bcl-B, Bcl-XL Bim block, Bim-Bfl-1, Bim-Bcl-W, Bcl-2 Bim block) | Wee1 degr conf inactive
Cc1cc(NC(=O)Cn2nc([N+](=O)[O-])c(Br)c2C)no1	none
COC(=O)C1=C(C)NC2=C(C(=O)CC(C)(C)C2)C1c1cnn(C)c1C (stereo not drawn)	none
Cn1cccc1-c1nc2ccc(NC(=O)c3ccco3)cc2[nH]1	none
CCOc1ccccc1N/C(=N/c1nc(C)cc(C)n1)NC(=O)Nc1ccc(Cl)c(Cl)c1	none
O=C(O)CC(C(=O)Nc1ccc(F)cc1)C1CCCO1 (stereo not drawn)	none (no result: Bim-Bcl-B, Bcl-XL Bim block, Bim-Bfl-1, Bim-Bcl-W, Bcl-2 Bim block)
Cc1ccc(C(=O)COC(=O)CCCC(=O)Nc2cc(C(F)(F)F)ccc2Cl)cc1C	none
Cn1c(SCC#N)nnc1-c1cnccn1	none
Cn1c(=NC(=O)c2ccccc2[N+](=O)[O-])sc2cccc(F)c21	Wee1 degr inh 17 (no result: Bim-Bcl-B, Bcl-XL Bim block, Bim-Bfl-1, Bim-Bcl-W, Bcl-2 Bim block) | Wee1 degr conf inactive
Cc1ccc(S(=O)OCC(=O)Nc2cc(Cl)ccc2N2CCOCC2)cc1 (stereo not drawn)	Wee1 degr inh 16 | Wee1 degr conf inactive
O=C(CCc1nc2ccccc2c(=O)[nH]1)Nc1ccc(N2CCCCC2)cc1	Wee1 degr inh 11 | Wee1 degr conf inactive
Cc1ccc(NC(=O)C2CCCO2)cc1[N+](=O)[O-] (stereo not drawn)	none
Clc1ccc(/C=C\c2nccc3c2[nH]c2ccccc23)cc1	Wee1 degr inh 12 | Wee1 degr conf inactive
COc1cccc(CN2CCNC(=O)C2CC(=O)N2CCCCO2)c1OC (stereo not drawn)	none
CCOC(=O)C1=C(c2ccccc2)NC(=S)NC1c1cccc([N+](=O)[O-])c1 (stereo not drawn)	Wee1 degr inh 12 | Wee1 degr conf inactive
O=C(O)c1ccc2c(c1)N(Cc1ccccc1)C(=O)c1ccccc1S2	none (no result: Bim-Bcl-B, Bcl-XL Bim block, Bim-Bfl-1, Bim-Bcl-W, Bcl-2 Bim block)
CCS(=O)(=O)c1ccc(O)c(NC(=O)NC2CCCCC2)c1	none (no result: Bim-Bcl-B, Bcl-XL Bim block, Bim-Bfl-1, Bim-Bcl-W, Bcl-2 Bim block)
O=C(c1ccc(-c2ccccc2)cc1)N1CCN(c2ccccn2)CC1	none
C=CCOc1ccc(Br)cc1CNCC	none
CCc1ccc(OCC(=O)N/N=C(\C)c2ccc3c(c2)OCCO3)cc1	none
O=c1nc(-c2ccccc2)n(-c2ccccc2)[nH]1	none
CC(C)(C)c1ccc(C(=O)Nc2ccc(Oc3cccnc3)nc2)cc1	none (no result: Bim-Bcl-B, Bcl-XL Bim block, Bim-Bfl-1, Bim-Bcl-W, Bcl-2 Bim block)
O=C1c2ccccc2NC(c2ccccc2)N1Cc1ccco1 (stereo not drawn)	Wee1 degr inh 15 | Wee1 degr conf inactive
COc1cccc(-c2cc(C(=O)NC3CCCC3)no2)c1	Wee1 degr inh 15 | Wee1 degr conf inactive
CC(/C=C/C=C/c1ccccc1)=N/NC(=O)c1ccc2c(c1)OCCO2	Wee1 degr inh 11 (no result: Bim-Bcl-B, Bcl-XL Bim block, Bim-Bfl-1, Bim-Bcl-W, Bcl-2 Bim block) | Wee1 degr conf inactive
O=C(CSC(=S)N1CCCCC1)Nc1ncc2c(n1)CCCC2=O	none (no result: Bim-Bcl-B, Bcl-XL Bim block, Bim-Bfl-1, Bim-Bcl-W, Bcl-2 Bim block)
CCSc1nn2c(=O)c3ccccc3nc2s1	Wee1 degr inh 15 | Wee1 degr conf inactive
CC(C)[C@H](NC(=O)c1ccco1)C(=O)OCC(=O)N1CC(=O)Nc2ccccc21	Wee1 degr inh 14 | Wee1 degr conf inactive
CCOC(=O)c1cnc(SCC#N)nc1N	Wee1 degr inh 13.2 (no result: Bim-Bcl-B, Bcl-XL Bim block, Bim-Bfl-1, Bim-Bcl-W, Bcl-2 Bim block) | Wee1 degr conf inactive
CSc1nccc(Oc2cncc(Cl)c2)n1	Wee1 degr inh 17 | Wee1 degr conf inactive
O=C(CC1C(=O)NCCN1Cc1c(F)cccc1Cl)NC1CCCC1 (stereo not drawn)	none
Cc1cc(CN2CCCC(CO)(Cc3cccc(Cl)c3)C2)n[nH]1 (stereo not drawn)	Wee1 degr inh 14.3 | Wee1 degr conf inactive
COc1cccc(/C=N/NC(=O)CN(C2=NS(=O)(=O)c3ccccc32)c2ccccc2)c1	Wee1 degr inh 12 | Wee1 degr conf inactive
CC(C)CC(=O)Nc1ccc(C(=O)CN2CCC(C)CC2)cc1	none
C#CCN(CC=C)C(=O)CCc1nnc(COc2ccccc2)o1	Wee1 degr inh 16 | Wee1 degr conf inactive
O=C(CSc1ccc(F)cc1)NCCSc1ccccc1	none
COc1cc(C(=O)Nc2nc3ccccc3[nH]2)ccc1OC(F)F	Wee1 degr inh 12 (no result: Bim-Bcl-B, Bcl-XL Bim block, Bim-Bfl-1, Bim-Bcl-W, Bcl-2 Bim block) | Wee1 degr conf inactive
CCCCNS(=O)(=O)c1ccc(NC(=O)Cc2ccccc2[N+](=O)[O-])cc1	Wee1 degr inh 14 | Wee1 degr conf inactive
CCCC(c1nnnn1CS(=O)(=O)c1ccc(C)cc1)N1CCN(CC)CC1 (stereo not drawn)	none
